Sampled rows, rich in hits. Any-hit rate of the full collection: about 18%.
IL1B secr inh: inflammasome signaling inhibition, IL-1 beta readout; THP-1 LPS/ATP IL-1B secretion, AlphaLISA, 16 h; stronger effect = lower value; activity change, % at 57.5 µM; 4.7% of 360,000 active; in the data active = activity change below about -50%; inconclusive = mostly about -30% to -49%
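THP-1 cells pretreated 1 hr with compounds (up to 57.5 uM final), then stimulated with LPS (250 ng/mL final) plus ATP (1.25 mM final); secreted IL-1B measured by AlphaLISA after 16 hr, decreased signal indicating inhibition.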
VP16 counter: inhibits Gal4-VP16 luciferase reporter, ROR gamma counter-screen; Drosophila S2 Gal4-VP16 UAS-luciferase, luminescence, 20 h; Potency, µM (doses to about 53.6 µM), for inactives: at the top dose activity, negative = inhibition, most hits filed as inhibitors; 3.5% of 310,000 active;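 also: Gal4-VP16 expression switched on by copper sulfate through the metallothionein promoter; potency is read from the fitted curve at half-maximal effect; nearly all actives have a fitted effect of over 50% in size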
RORgamma inh: ROR gamma (mouse) transcription inhibition. P51450. Drosophila S2 Gal4-RORgamma UAS-luciferase reporter, 20 h. Potency, µM (titrated, usually from 53.6 µM), for the others: at the highest dose activity change, negative = inhibition, hits mostly inhibitors. 5.4% of 310,000 active. AID 2551; also: potency is read from the fitted curve at half-maximal effect; nearly all actives have a fitted effect of over 60% in size
Target sequence (P51450 whole entry, looked up, the tested form may be a part): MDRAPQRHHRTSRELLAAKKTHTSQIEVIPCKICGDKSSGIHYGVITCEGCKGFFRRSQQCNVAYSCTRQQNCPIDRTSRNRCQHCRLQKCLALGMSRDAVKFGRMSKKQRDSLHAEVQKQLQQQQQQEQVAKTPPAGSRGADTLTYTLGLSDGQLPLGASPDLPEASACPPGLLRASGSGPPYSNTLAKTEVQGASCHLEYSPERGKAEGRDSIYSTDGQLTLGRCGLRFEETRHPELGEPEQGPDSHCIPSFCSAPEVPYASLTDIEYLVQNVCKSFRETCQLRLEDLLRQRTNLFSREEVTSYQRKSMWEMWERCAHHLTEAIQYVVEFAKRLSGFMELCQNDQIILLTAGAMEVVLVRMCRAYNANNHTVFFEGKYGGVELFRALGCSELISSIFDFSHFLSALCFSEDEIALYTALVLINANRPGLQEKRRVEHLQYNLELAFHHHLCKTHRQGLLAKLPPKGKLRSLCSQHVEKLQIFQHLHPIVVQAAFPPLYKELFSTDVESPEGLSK
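Drosophila S2 cells stably expressing Gal4-DBD/mouse RORγ fusion under metallothionein promoter plus UAS-luciferase; compound 1 h, then 700 uM CuSO4 induction for 20 h at ambient temperature; inhibition read as reduced luminescence.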
DT40 TDP1 no CPT: qHTS for Inhibitors of human tyrosyl-DNA phosphodiesterase 1 (TDP1): qHTS in cells in absence of CPT. Potency, µM (doses to about 46.2 µM), inactives show top-dose activity change, negative = growth inhibition, actives largely listed as inhibitors. AID 686978, 2013. 15% of 420,000 active. DT40 Tdp1-/- hTDP1 cells, no CPT, ATP luminescence, 48 h; also: potency is read from the fitted curve at half-maximal effect; nearly all actives have a fitted effect of over 55% in size
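Camptothecin absent (DMSO only). Human TDP1-complemented DT40 knockout cells, 400 cells/well, 37 °C for minimum 48 hr; ATP measured via CellTiter-Glo, 30 min dark incubation, luminescence.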
LDHA inh: LDHA (human) enzyme inhibition | P00338 | purified LDHA, NADH/diaphorase-resazurin fluorescence; stronger effect = lower value | activity change, % (values are at about 110 or 230 µM) | 0.15% of 480,000 active | AID 1347041; in the data active = activity change below about -30%; inconclusive = mostly about -25% to -30%;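 also: plate controls were DMSO wells for no effect and wells without enzyme for full effect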
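Human LDH5 at 2 nM final in Tris HCl pH 7.4 with 0.06 mM NADH and 0.2 mM pyruvate, reacted 5 minutes at room temperature. Remaining NADH coupled via diaphorase/resazurin; resorufin fluorescence read at 0 and 20 minutes, normalized to enzyme-free and DMSO wells.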
DT40 TDP1 CPT: growth inhibition of DT40 Tdp1-/-;hTDP1 cells with camptothecin (screen for TDP1 inhibitors) | chicken DT40 Tdp1-/-;hTDP1 cells + 20 nM CPT, ATP luminescence, 48 h | Potency, µM (highest dose often 46.2 µM), without a hit: at the top dose activity change, negative = growth inhibition, usual class: inhibitors | 12% of 420,000 active | AID 686979; also: potency is read from the fitted curve at half-maximal effect; nearly all actives have a fitted effect of over 55% in size
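Cell growth measured by CellTiter-Glo luminescence after a minimum 48 h, 37 C compound exposure with 20 nM CPT in Tdp1-knockout DT40 cells stably expressing hTDP1, seeded 400/well; qHTS titration format.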
* hit, by the source's call; i = inactive; ? = inconclusive; nt = no result shown; [ ] = dose if it differs, or a comment. Unless noted, calls follow the shape of the dose curve; as a rule, active = well fitted curve in the direction sought with a large enough effect; inconclusive = small, poorly fitted or top-dose-only effect, or another doubt; inactive = no such curve, though single readings can be large; an effect the other way counts as inactive or inconclusive. Unless noted, % is scaled to controls: 0 for no effect and ±100 for the full control effect.

SMILES	IL1B secr inh	VP16 counter	RORgamma inh	DT40 TDP1 no CPT	LDHA inh	DT40 TDP1 CPT
CSc1ccc(NC(=O)NCCCN2CCC(Cc3ccccc3)CC2)cc1	-54*	4%	?	23µM*	-2	?
COc1ccc(C(=O)NCCCC2CCCC2)cc1OC1CCN(C(C)C)CC1	-22	nt	nt	16µM*	-1	16µM*
Cc1nn(C)c(C)c1CC(=O)N1CCN(S(=O)(=O)c2c(C)c(C)c(C)c(C)c2C)CC1	nt	nt	nt	nt	-3	nt
CCOc1ccc(Nc2ccc([N+](=O)[O-])c3nonc23)cc1	13	nt	nt	23µM*	7	?
Cc1ccc2c(CNCCc3ccco3)c(C(=O)O)n(Cc3ccc(F)cc3)c2c1	nt	nt	nt	26µM*	2	21µM*
Cc1cc(Cl)ccc1OCCCC(=O)NNC(=O)c1ccccc1O	63	nt	nt	23µM*	2	?
O=C(CSc1nnc(-c2ccccc2)c(-c2ccccc2)n1)NCc1ccco1	-6	1%	-26%	23µM*	-4	?
CCCOc1ccc2[nH]c(C(=O)N/N=C/c3cc(OC)c(OC)c(OC)c3)cc2c1	0	-16%	?	16µM*	-2	?
CCc1nc2c(OCc3cccc(Cl)c3)cccn2c1N(C)C(=O)c1ccc(OC)cc1	0	nt	nt	16µM*	-1	?
COc1ccc(NC(=O)Cc2ccccc2)cn1	16	4%	23%	-3%	3	-8%
CC(C)N(Cc1ccccc1)C(=O)CCn1cnc2c1c(=O)n(C)c(=O)n2C	nt	nt	nt	nt	-8	nt
COc1ccc(-c2cnc3c(NC(C)=O)cc(-c4cc(F)ccc4OC)cn23)cc1OC	-2	nt	nt	5.8µM*	1	5.2µM*
CCCCCCCCS(=O)CCCCO (stereo unspecified)	nt	nt	nt	nt	8	nt
CC[C@@H]1CCCCc2ccccc2[C@H](C(=O)C[C@@H](O)CC(C)=O)OC1=O	9	nt	nt	-2%	-6	21µM*
O=C1OCCC1Sc1nnc(-c2ccccc2Br)n1Cc1ccccc1 (stereo unspecified)	-54*	-5%	10%	0%	-2	-1%
O=C(Nc1ccc(Oc2cccnc2)cc1)c1cccc([N+](=O)[O-])c1	-56*	-5%	?	?	-2	?
O=C(CC1C(=O)N(c2ccccc2)C(=O)N1Cc1ccc(F)cc1)Nc1cccc(F)c1 (stereo unspecified)	nt	nt	nt	23µM*	-1	?
CC(=O)N1N=C(c2ccco2)CC1c1cccs1 (stereo unspecified)	7	11%	-5%	-14%	0	?
COc1cccc(Oc2c(C(F)(F)F)oc3cc(OC)ccc3c2=O)c1	nt	nt	nt	nt	11	nt
O=C(Nc1ccccc1)c1cc(C2CCCN(C(=O)CCc3ccccc3)C2)on1 (stereo unspecified)	7	nt	nt	?	-2	26µM*
CC(=O)c1c(C)[nH]c(C(=O)C(C)OC(=O)c2c(F)cccc2F)c1C (stereo unspecified)	nt	nt	nt	nt	5	nt
Cc1cccc(NC(=O)CSc2nnc(N)s2)c1	nt	nt	nt	-16%	-5	7%
CC(=O)Nc1cccc(NC(=O)CCc2ncc(-c3ccc(Cl)cc3)o2)c1	nt	nt	nt	nt	-6	nt
CCN(CC)S(=O)(=O)c1ccc(N2CCCC2)c(NS(=O)(=O)c2ccc([N+](=O)[O-])cc2)c1	8	-3%	42%	-28%	3	?
COc1ccc(NC(=O)c2ccc3c(c2)CCN3S(C)(=O)=O)cc1	-10	nt	nt	-28%	-2	-20%
SMILES	IL1B secr inh	VP16 counter	RORgamma inh	DT40 TDP1 no CPT	LDHA inh	DT40 TDP1 CPT
N#Cc1ccc(OCCOC(=O)c2ccccc2F)cc1	nt	nt	nt	nt	0	nt
C[C@]12c3[nH]c4cc(-c5ccco5)ccc4c3CCN1C(=O)[C@@H](CC(=O)NCCN1CCOCC1)C[C@@H]2C(=O)N1CCCCC1	0	nt	nt	?	?	-28%
Cc1cccc(N2CCN(C(=O)C3CCCN(C(=O)c4cc5sccc5n4C)C3)CC2)c1C (stereo unspecified)	nt	nt	nt	23µM*	3	23µM*
CC(C)C(=O)NC(=S)NCC(=O)c1ccccc1	-23	?	11µM*	-8%	-2	-4%
CCCCN(C=O)c1c(CC)nc2c(OCCOc3ccc(F)cc3)cccn12	-8	nt	nt	16µM*	-4	?
Cc1cc([N+](=O)[O-])c(C)cc1-c1ccc(/C=N/NC(=O)c2cccnc2)o1	-23	?	8.9µM*	16µM*	6	16µM*
Cc1ccc(OCc2nc3c4c(ncn3n2)OC2=C(C(=O)CCC2)C4c2ccco2)cc1 (stereo unspecified)	nt	nt	nt	nt	4	nt
CC(C)(C)OC(=O)N1CCC(c2c(C(=O)N3CCOCC3)cnn2-c2ccccc2Cl)CC1	nt	nt	nt	1%	-11	5%
CC(C)NC(=O)C1CCN(C(=O)c2cnn(-c3ccccc3)c2-n2cccc2)CC1	nt	nt	nt	-8%	-12	-16%
CCOC(=O)C1=C(CN(C)Cc2ccccc2C)NC(=O)NC1c1ccc(Cl)cc1 (stereo unspecified)	nt	nt	nt	nt	-7	nt
COc1ccccc1NC(=O)Nc1nc(CC(=O)N2CCN(c3ccccc3OC)CC2)cs1	-56*	nt	nt	13µM*	-5	21µM*
CCCC(=O)NC(=S)Nc1c(C)cc(Br)cc1C	73	nt	nt	16µM*	-8	?
Cc1occc1C(=O)N/N=C/c1ccc(N(C)C)cc1	-17	?	10µM*	-24%	1	0%
CC1CN(C2CCCCC2)CCC1=O (stereo unspecified)	nt	nt	nt	nt	-3	nt

Screening results from PubChem.
